Compounds with a hit are over-represented: about 4.1% of the library has one in this group of screens.
aSyn 5UTR inh = MLPCN primary screen, SNCA 5' untranslated region. alpha-synuclein 5'UTR reporter, inhibitor activity. inhibition, % (tested at 7.5 µM). hit rate 0.82% among 300,000; in the data active means inhibition above about 60%;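 further: H4 neuroglioblastoma cells stably carrying SNCA 5'UTR luciferase fusion; 0% = DMSO wells and 100% = positive control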
Gli-Sufu block = Gli-Sufu pathway antagonists, primary screen, luciferase luminescence, Sufu-KO-LIGHT cells, uHTS; hit rate 0.74% among 340,000; inhibition, % at 5 µM; AID 588413, 2011; Sufu-KO-LIGHT fibroblasts, Gli luciferase reporter luminescence;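 active means inhibition above about 55%, limit read from the data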;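 further: 0% = DMSO-treated cells and 100% = wells with medium but no cells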
Jurkat NFkB inh = inhibitors of induced NF-kB luciferase reporter, primary screen, TCR NF-kB activation inhibitor project, cell-based, luminescence, uHTS; AID 435003, 2010; hit rate 0.53% among 330,000; inhibition, % at 4 µM; Jurkat, PMA/ionomycin-induced NF-kB luciferase reporter; in the data active means inhibition above about 50%
Mdm2-MdmX inh = inhibitors of human Mdm2-MdmX association, primary screen, cell-based, luminescence, split luciferase, SaOS-2, uHTS. SaOS-2 split-luciferase Mdm2/MdmX complementation. inhibition, % at 8 µM. hit rate 3% among 330,000. AID 485346, 2010;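 active means inhibition of at least 50% at 8 µM in the primary screen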
697 NFkB inh = inhibitors of PMA/ionomycin-induced NF-kB reporter, 697 cells, primary screen, B-cell NF-kB inhibitor project, cell-based, luminescence, uHTS. 697 B-cell NF-kB luciferase reporter, 16 h. hit rate 0.33% among 330,000. inhibition, % at 4 µM; in the data active means inhibition above about 35%
KLF5 inh = KLF5 expression inhibitors, primary screen, DLD-1 cells, luminescence; inhibition, % at 5 µM; AID 1700, 2009; hit rate 0.23% among 290,000; DLD-1 KLF5 promoter-luciferase reporter;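 active means inhibition above a per-plate limit of that plate's mean compound inhibition plus 3 SD, cut at about 60% in these data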;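 further: 0% = DMSO wells and 100% = LY294002 at 200 µM; higher means less KLF5 promoter-driven luciferase light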
Gli-Sufu confirm = Gli-SUFU pathway antagonists, confirmation, single concentration, luciferase luminescence, Sufu-KO-LIGHT cells | Gli luciferase reporter | AID 602428, 2012 | hit rate 40% among 2,500 | shares compounds with Gli-Sufu block | inhibition, % at 5 µM;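 active means mean inhibition at 5 µM reaching about 45%, limit read from the data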;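 further: plate controls were DMSO-treated cells for no effect and wells lacking cells for full effect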
SufuKO cytotox = cytotoxicity in Sufu-KO-LIGHT cells, confirmation, cytotoxicity control for Gli-SUFU antagonist project, cell-based, ATP luminescence, single concentration. shares compounds with Gli-Sufu block. cytotoxicity, % at 5 µM. AID 651994, 2013. hit rate 32% among 2,500;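 active means mean cytotoxicity at 5 µM above about 25%, limit read from the data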;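 further: cells exposed to compound overnight for roughly 16 to 18 hours; plate controls were DMSO wells with cells for no effect and medium without cells for full effect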
Wnt3a counter = Wnt3a reporter signal inhibition, confirmation, counter-screen for Gli-SUFU antagonist project, Wnt-LIGHT cells, luminescence, single concentration | Wnt3a-driven luciferase reporter | shares compounds with Gli-Sufu block | hit rate 20% among 2,500 | inhibition, % at 6.25 µM | AID 651995, 2013;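 active means mean inhibition above about 25%, limit read from the data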
The depositor's hits bear a star; / = no result shown; ! = repeats disagree.

SMILES	aSyn 5UTR inh	Gli-Sufu block	Jurkat NFkB inh	Mdm2-MdmX inh	697 NFkB inh	KLF5 inh	Gli-Sufu confirm	SufuKO cytotox	Wnt3a counter
CC(=O)NC(Cc1ccccc1C)C(=O)NC1CCN(C(=O)NCc2ccccc2)CC1 (centres undefined)	8	58*	10	25	18	-14	22	2	-2
CC(=O)c1ccc(N2CCN(C(=O)c3c(-c4ccccc4Cl)noc3C)CC2)cc1	4	5	3	-31	1	-17	/	/	/
c1ccc(-c2csc3ncnc(NCC4COc5ccccc5O4)c23)cc1 (centres undefined)	14	84*	/	/	/	3	88*	45*	26*
O=C1CCCN1CCC(=O)N1CCCC(Nc2ccc(F)c(F)c2)C1 (centres undefined)	6	13	-7	-8	7	-54	/	/	/
Cc1cc2c(cc3c(=O)n(CC(=O)NCCCN4CC(C)CC(C)C4)ncn32)s1 (centres undefined)	5	34	-13	-2	-14	-20	/	/	/
Cc1cccc(-n2c(O)c(C=Nc3ccc(O)cc3)c3ccccc3c2=O)n1	23	11	0	2	19	-9	/	/	/
CCN(CC)CCNC(=O)c1cn(CC)c2cc(N3CCN(C)CC3)c(F)cc2c1=O	0	/	-7	-18	3	-10	/	/	/
Cc1cc(C)n2nc(N)c(N=Nc3ccc(Cl)cc3)c2n1	17	81*	-9	-11	-21	6	28	16	-37
CN(Cc1ccccc1)CC1C2CCC(C2)C1O (centres undefined)	/	8	/	/	/	/	/	/	/
CC(Oc1cccc2c1OC(C)(C)C2)C(=O)O (centres undefined)	-4	96*	-1	13	-9	-41	10	-7	12
COc1ccccc1C(=O)NCCOc1ccc(C(C)(C)C)cc1	-1	-5	21	15	-7	-12	/	/	/
CN(C(=O)CSc1cc(Cl)ccc1Cl)C1CCS(=O)(=O)C1 (centres undefined)	/	3	9	-13	5	/	/	/	/
Nc1ccc(Br)cc1-c1nc2ccccc2[nH]c1=O	-102	52	-21	4	-14	-32	69*	34*	7
CC(=O)c1sccc1NC(=O)CC(C)(C)CC(=O)O	-3	-1	-7	5	12	-20	/	/	/
N#Cc1cnc(NN)nc1	11	-6	8	7	8	1	/	/	/
Cc1c(CCOC(=O)C23CC4CC(CC(C)(C4)C2)C3)sc[n+]1Cc1ccccc1	-12	55	3	46	-17	-10	56*	9	-49
c1ccc(Cn2nnc3c(NCc4ccc5c(c4)OCO5)nc(C4CC4)nc32)cc1	8	-4	12	48	-17	-22	/	/	/
CC(C)NS(=O)(=O)c1ccc2c(c1)oc(=O)n2C	15	57*	-1	-18	-3	-21	10	2	-10
CC[C@@H](C)[C@H](C(CC(=O)N1CCCC1[C@@H](OC)[C@H](C)C(=O)N[C@H](Cc1ccccc1)c1nccs1)OC)N(C)C(=O)[C@H](NC(=O)[C@@H](C(C)C)N(C)C)C(C)C (some centres undefined)	/	55	/	/	/	/	70*	62*	40*
O=C(CNC(=S)N(Cc1ccc(F)cc1)C1CCCCC1)NC1CC1	20	59*	-5	-18	-8	-1	20	2	0
CCCSCCCNC(=O)c1ccc(NC(=O)C2=CSCCO2)cc1	4	-9	-8	-7	-2	-46	/	/	/
